Assay results: PubChem BioAssay AID1159580 (chemical genetic matrix, 2015)
Values joined by “and” are separate entries in the source; they are usually repeats but may differ in a detail not shown here. Equal entries are not always repeated. Among all 5,500 compounds or so, about 2,000 (36%) were called active. Inconclusive results (about 18%) are left out. No stated cut-off is given here; in the data, active means normalized growth mostly below about 0.91 (no sharp cut-off); inconclusive means no clear call, values can overlap the other calls; inactive means mostly above about 0.92. The list shows a part of the results.

Assay: chemical genetic growth profiling, strain panel (AID 1159580);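 further: tested at 20 µM; growth read once vehicle control cultures reached saturation at 30 °C; 1 = growth at the plate median or of vehicle wells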
Details: S. cerevisiae deletion strains, growth OD

Measured: normalized growth

CN(N=O)C(=O)N[C@@H]1[C@@H](O)[C@H](O)[C@@H](CO)O[C@@H]1O
inactive: locus YAL021C, strain ccr4, stronger effect = lower value 1 | locus YAL026C, strain drs2, stronger effect = lower value 0.991 | locus YAL030W, strain snc1, stronger effect = lower value 0.988 | locus YBL061C, strain skt5, stronger effect = lower value 1.01 | locus YBR009C, strain hhf1, stronger effect = lower value 0.979 | locus YBR021W, strain FUR4, stronger effect = lower value 1 | locus YBR023C, strain chs3, stronger effect = lower value 0.999 | locus YBR171W, strain sec66, stronger effect = lower value 1.01 | locus YBR229C, strain ROT2, stronger effect = lower value 1 | locus YBR231C, strain swc5, stronger effect = lower value 0.997 | locus YBR279W, strain paf1, stronger effect = lower value 1.02 | locus YCL011C, strain gbp2, stronger effect = lower value 1 | locus YCL016C, strain dcc1, stronger effect = lower value 1.03 | locus YCL029C, strain bik1, stronger effect = lower value 0.99 | locus YCL061C, strain MRC1, stronger effect = lower value 1.02 | locus YCL069W, strain vba3, stronger effect = lower value 0.974 | locus YCR088W, strain abp1, stronger effect = lower value 0.973 | locus YDL005C, strain med2, stronger effect = lower value 0.98 | locus YDL035C, strain GPR1, stronger effect = lower value 1.03 | locus YDL040C, strain nat1, stronger effect = lower value 0.999 | locus YDL074C, strain BRE1, stronger effect = lower value 1.02 | locus YDL101C, strain DUN1, stronger effect = lower value 1.01 | locus YDL134C, strain PPH21, stronger effect = lower value 1.02 | locus YDL185W, strain tfp1, stronger effect = lower value 1.02 | locus YDL192W, strain arf1, stronger effect = lower value 1.01 | locus YDR001C, strain nth1, stronger effect = lower value 0.978 | locus YDR069C, strain doa4, stronger effect = lower value 0.986 | locus YDR101C, strain arx1, stronger effect = lower value 0.979 | locus YDR137W, strain rgp1, stronger effect = lower value 0.938 | locus YDR150W, strain NUM1, stronger effect = lower value 1.01 | locus YDR159W, strain sac3, stronger effect = lower value 0.945 | locus YDR162C, strain NBP2, stronger effect = lower value 1.04 | locus YDR195W, strain ref2 0.988 | locus YDR297W, strain sur2, stronger effect = lower value 0.998 | locus YDR318W, strain mcm21, stronger effect = lower value 1.01 | locus YDR334W, strain swr1, stronger effect = lower value 0.95 | locus YDR335W, strain msn5, stronger effect = lower value 0.981 | locus YDR388W, stronger effect = lower value 1.01 | locus YDR392W, strain spt3, stronger effect = lower value 0.956 | locus YDR502C, strain sam2, stronger effect = lower value 0.998 | locus YEL003W, strain gim4, stronger effect = lower value 0.995 | locus YEL037C, strain rad23, stronger effect = lower value 0.986 | locus YEL061C, strain CIN8 (second series), stronger effect = lower value 0.971 | locus YEL061C, strain CIN8, stronger effect = lower value 1.01 | locus YER015W, strain faa2, stronger effect = lower value 1 | locus YER016W, strain bim1, stronger effect = lower value 0.983 | locus YER110C, stronger effect = lower value 1.01 | locus YER111C, strain swi4, stronger effect = lower value 0.998 | locus YER155C, strain BEM2 (second series), stronger effect = lower value 0.983 | locus YER155C, strain BEM2, stronger effect = lower value 1 | locus YER167W, strain BCK2, stronger effect = lower value 1.02 | locus YFR010W, strain ubp6, stronger effect = lower value 0.954 | locus YGL078C, strain dbp3, stronger effect = lower value 1 | locus YGL086W, strain mad1, stronger effect = lower value 0.989 | locus YGL167C, strain pmr1, stronger effect = lower value 0.993 | locus YGL173C, strain kem1, stronger effect = lower value 1.01 | locus YGL227W, strain vid30, stronger effect = lower value 1.01 | locus YGL240W, strain doc1, stronger effect = lower value 0.985 | locus YGL248W, strain PDE1, stronger effect = lower value 0.996 | locus YGL253W, strain hxk2, stronger effect = lower value 0.982 | locus YGR078C, strain PAC10, stronger effect = lower value 0.999 | locus YGR135W, strain pre9, stronger effect = lower value 1.04 | locus YGR229C, strain SMI1, stronger effect = lower value 1.01 | locus YGR252W, strain gcn5, stronger effect = lower value 1.02 | locus YHR013C, strain ard1, stronger effect = lower value 0.999 | locus YHR027C, strain rpn1, stronger effect = lower value 0.99 | locus YHR030C, strain SLT2, stronger effect = lower value 1 and 1.02 | locus YHR079C, strain IRE1 (second series), stronger effect = lower value 1 | locus YHR079C, strain IRE1, stronger effect = lower value 1.07 | locus YHR094C, strain hxt1, stronger effect = lower value 1 | locus YHR129C, strain ARP1, stronger effect = lower value 0.998 | locus YHR142W, strain chs7, stronger effect = lower value 0.962 | locus YHR200W, strain rpn10, stronger effect = lower value 1.01 | locus YIL066C, strain RNR3, stronger effect = lower value 1.01 | locus YIL073C, strain SPO22, stronger effect = lower value 1.14 | locus YIL125W, strain kgd1, stronger effect = lower value 1 | locus YIR030C, strain dcg1, stronger effect = lower value 1 | locus YJL092W, strain hpr5, stronger effect = lower value 0.979 | locus YJL095W, strain BCK1 (second series), stronger effect = lower value 1 | locus YJL095W, strain BCK1, stronger effect = lower value 1.02 and 1 | locus YJL115W, strain asf1, stronger effect = lower value 0.981 | locus YJL129C, strain trk1, stronger effect = lower value 0.984 | locus YJL134W, strain LCB3, stronger effect = lower value 1 | locus YJL154C, strain vps35, stronger effect = lower value 0.998 | locus YJL164C, strain tpk1, stronger effect = lower value 0.993 | locus YJL166W, strain qcr8, stronger effect = lower value 1 | locus YJL168C, strain set2, stronger effect = lower value 1.01
